Screening data deposited in PubChem BioAssay by National Center for Advancing Translational Sciences (NCATS).
This is a sample that favours compounds with a hit; in the whole collection about 2.5% have one here.
Cruzain inh Det = qHTS Assay for Promiscuous and Specific Inhibitors of Cruzain (with detergent); purified cruzain, Z-FR-AMC fluorescence, 0.01% Triton; 200,000 tested, 0.43% active; Cruzipain (Trypanosoma cruzi), P25779; AID 1478, 2009; Potency, µM, usual class: inhibitors; also: nearly all actives have a fitted effect of over 40% in size
Target sequence (P25779 123-467 limits assumed): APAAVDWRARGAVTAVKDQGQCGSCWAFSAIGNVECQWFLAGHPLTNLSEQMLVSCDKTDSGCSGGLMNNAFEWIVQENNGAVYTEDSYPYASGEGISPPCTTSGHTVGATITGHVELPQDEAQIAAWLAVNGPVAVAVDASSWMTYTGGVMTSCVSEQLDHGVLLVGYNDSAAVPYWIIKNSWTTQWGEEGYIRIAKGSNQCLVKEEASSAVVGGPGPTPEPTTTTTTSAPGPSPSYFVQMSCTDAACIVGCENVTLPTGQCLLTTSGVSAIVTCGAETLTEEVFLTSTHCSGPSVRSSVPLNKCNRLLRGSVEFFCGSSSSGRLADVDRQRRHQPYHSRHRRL
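Steps: dispense cruzain (1.5 nM final) in acetate buffer pH 5.5 with DTT and 0.01% Triton X-100; pin-transfer compounds; incubate 15 min RT; add Z-FR-AMC (2 uM final); read fluorescence every 30 s, using the 60 s intensity change.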
Cruzain inh noDet = qHTS Assay for Promiscuous and Specific Inhibitors of Cruzain (without detergent); purified cruzain, Z-FR-AMC fluorescence, no detergent; Potency, µM, usual class: inhibitors; 200,000 tested, 2.3% active; AID 1476, 2009; also: nearly all actives have a fitted effect of over 40% in size
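Purified cruzain at 1.5 nM, pre-incubated 15 min with compound at room temperature in 100 mM sodium acetate pH 5.5, 5 mM DTT, 0.00005% Triton X-100. Reaction started with 2 uM Z-FR-AMC; AMC fluorescence increase over 60 s gives rate.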
Papain counter = qHTS Assay for Inhibitors of Papain: Counterscreen for Cruzain Assay. 410 tested, 41% active. purified papain, Z-FR-AMC fluorescence cleavage. Potency, µM, most hits filed as inhibitors. shares compounds with Cruzain inh Det; also: nearly all actives have a fitted effect of over 35% in size
Target sequence (P00784 whole entry, looked up): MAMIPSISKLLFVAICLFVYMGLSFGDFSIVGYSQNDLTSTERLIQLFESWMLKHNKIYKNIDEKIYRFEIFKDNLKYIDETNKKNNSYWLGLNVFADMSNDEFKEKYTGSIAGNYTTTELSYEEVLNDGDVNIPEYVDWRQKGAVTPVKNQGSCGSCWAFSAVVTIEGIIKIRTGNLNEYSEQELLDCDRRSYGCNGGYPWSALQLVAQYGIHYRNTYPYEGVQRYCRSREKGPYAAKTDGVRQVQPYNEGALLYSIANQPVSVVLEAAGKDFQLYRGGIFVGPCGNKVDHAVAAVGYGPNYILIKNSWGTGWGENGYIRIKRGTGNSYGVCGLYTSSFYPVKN
Large screens that a line does not name were inactive (follow-up assays come after a bar, where shown). Calls follow the shape of the dose curve; as a rule, active = well fitted curve in the direction sought with a large enough effect; inconclusive = small, poorly fitted or top-dose-only effect, or another doubt; inactive = no such curve, though single readings can be large; an effect the other way counts as inactive or inconclusive.

COc1ccccc1N1CCN(C(=O)CN(c2ccccc2OC)S(=O)(=O)c2ccccc2)CC1	Cruzain inh noDet inconclusive | Papain counter inactive
Cc1cccc(C(=O)Nc2sc3c(c2C(=O)NCc2ccco2)CCCC3)c1	none
CCN(c1ccccc1)c1nc(N)nc(C#N)n1	none (no result: Cruzain inh Det, Cruzain inh noDet) | Papain counter 11µM
Cc1ccc2nc(-c3ccc(NC(=O)COc4ccccc4)cc3)sc2c1	Cruzain inh noDet inconclusive
O=C(Nc1ccc(-n2nncc2-c2ccccc2)cc1)c1ccccc1	none (no result: Cruzain inh Det, Cruzain inh noDet) | Papain counter inactive
CCOc1ccc(-c2cc3nc(C4CCN(C(=O)OC(C)(C)C)CC4)c(C(=O)O)cn3n2)cc1	Cruzain inh noDet inconclusive | Papain counter 32µM
O=C(c1ccccc1)c1nn(-c2ccccc2)c(=O)cc1C(F)(F)F	none
CC(=O)n1cc(/C=C2/N=C(c3ccccc3)OC2=O)c2ccccc21	Cruzain inh Det 4.5µM, Cruzain inh noDet 20µM | Papain counter 1.6µM
O=C(Nc1ccc(O)c(-c2nc3ccccc3o2)c1)C1(c2ccc([N+](=O)[O-])cc2)CCCC1	Cruzain inh noDet 4µM | Papain counter inactive
Cc1cc(C)n(-c2cc(N3CCN(S(=O)(=O)c4ccc(Br)cc4)CC3)ccc2[N+](=O)[O-])n1	Cruzain inh noDet inconclusive
COc1ccccc1N1CCN(C(=O)CSc2ncnc3scc(-c4ccccc4)c23)CC1	none
CCOC(=O)c1cc(-c2ccc(C)cc2)n(CC(=O)Nc2ccc(OC)c(Cl)c2)c1C	none
Cc1ccc(C(=O)N/C(=C/c2ccc(Cl)cc2)C(=O)Nc2cccc(C(=O)O)c2)cc1	Cruzain inh noDet inconclusive
CC(C)C[C@H](N)c1nnc(S(=O)(=O)Cc2cccc(F)c2)o1	Cruzain inh Det 11µM, Cruzain inh noDet 13µM | Papain counter inactive
CCOC(=O)c1ccc(NC(=O)Nc2ccc3snnc3c2)cc1	none
N#Cc1nc(N2CCCCC2)nc(N2CCCCC2)n1	none (no result: Cruzain inh Det, Cruzain inh noDet) | Papain counter 2.2µM
Cc1ccc(SCC(=O)Nc2cccc(-c3nc4cc(Cl)ccc4o3)c2C)cc1	none
CC1CCCN(c2ccc(C(=O)OCC(=O)N3c4ccccc4Sc4ccccc43)cc2[N+](=O)[O-])C1 (configuration not stated)	Cruzain inh noDet 4µM | Papain counter inactive
CCc1nnc(NC(=O)c2ccc(-c3cc(C(F)(F)F)ccc3Cl)o2)s1	none
COc1cc2c(C#N)c(N3CCCCC3)nc(N)c2c(N)n1	none
CC(C)(C)NCC(O)c1ccccc1Cl (configuration not stated)	none
CCc1cccc(CC)c1NC(=O)COC(=O)c1cccc(S(=O)(=O)N2CCc3ccccc3C2)c1	none
OCCN(CCO)c1ccc(C(c2ccccc2Cl)c2ccc(N(CCO)CCO)cc2Cl)c(Cl)c1	Cruzain inh noDet inconclusive | Papain counter inactive
COCCCNc1nc2c(-c3ccccc3)nnn2c2ccccc12	none
Cc1ccc(N(CC(=O)NCCc2ccccc2C)S(=O)(=O)N(C)C)cc1	none
Cc1ccccc1NS(=O)(=O)c1ccc(Br)s1	none
Cc1cc(C)c(Cn2c(=O)n(CCCCCC(=O)NCc3ccc4c(c3)OCO4)c(=O)c3sccc32)c(C)c1	none
O=C(NCCc1nc2ccccc2n1CCOc1ccc2ccccc2c1)C1CCCCC1	none (no result: Cruzain inh Det, Cruzain inh noDet) | Papain counter inactive
O=C(NCCCc1nc2ccccc2n1CCCCOc1ccccc1)C1CCCCC1	none (no result: Cruzain inh Det, Cruzain inh noDet) | Papain counter inactive
O=C(NC1CCCC1)c1ccc2c(c1)N(Cc1ccc(C(F)(F)F)cc1)C(=O)c1ccccc1S2	Cruzain inh noDet inconclusive
O=C(NCCCc1nc2ccccc2n1CCCOc1ccccc1)C1CCCCC1	none (no result: Cruzain inh Det, Cruzain inh noDet) | Papain counter inactive
CN1CCN(c2ncc3ncc(=O)n(-c4ccccc4)c3n2)CC1	Cruzain inh Det inconclusive, Cruzain inh noDet 20µM | Papain counter 14µM
Clc1nnc(N/N=C/c2ccccc2)c2ccccc12	none
N#CC1=C(N)n2c(s/c(=C\c3ccco3)c2=O)=C(C#N)C1c1ccco1 (configuration not stated)	none
N#C/C(=C\c1cn(Cc2ccccc2F)c2ccccc12)C(=O)NCc1ccco1	none
CCc1ccccc1NC(=O)C1CCN(C2=NS(=O)(=O)C(c3ccc(C)c(C)c3)=C2C)CC1	none
Cc1ccc(-c2nnc(SCC(=O)Nc3sc(C)c(C)c3C#N)n2C)cc1	Cruzain inh noDet inconclusive
CN1CC(=O)Nc2cc(C(=O)O)ccc21	none
Cc1ccccc1C(c1c(C)n(C)n(-c2ccccc2)c1=O)c1c(C)n(C)n(-c2ccccc2)c1=O	none
CCc1ccccc1NC(=O)CSc1nnc([C@@H](N)Cc2c[nH]c3ccccc23)o1	Cruzain inh Det 10µM, Cruzain inh noDet 10µM | Papain counter inactive
Cc1ccc(C(=O)c2sc3nsc(C)c3c2N)cc1	none
CCc1c(C)c2ccc(O)c(CN3CCN(c4ccc(F)cc4)CC3)c2oc1=O	none
COC(=O)c1c(NC(=O)CCCOc2ccccc2C)sc2c1CCC2	none
CCOC(=O)N1CCN(C(=O)CN(c2cc(Cl)ccc2OC)S(=O)(=O)c2ccccc2)CC1	Cruzain inh noDet inconclusive
C=CC(C)(C)c1[nH]c2ccccc2c1C1=C(O)C(=O)C(c2c[nH]c3c(CC=C(C)C)cccc23)=C(O)C1=O	Cruzain inh Det 32µM, Cruzain inh noDet inconclusive | Papain counter 4.5µM
Cc1cc(N/C=C/C(=O)c2ccc(Br)cc2)no1	Cruzain inh noDet inconclusive
CC(C)(C)c1ccc(-c2nc(SCC(=O)Nc3ccc(Cl)cc3)[nH]c(=O)c2C#N)cc1	Cruzain inh Det 16µM | Papain counter 10µM
COc1cc(NS(=O)(=O)c2ccc(NC(=S)NC(=O)c3sc4ccccc4c3Cl)cc2)nc(OC)n1	none
CC(=O)Nc1ccc(/C=C/C(=O)c2ccc(-n3nncc3-c3ccccc3)cc2)cc1	none (no result: Cruzain inh Det, Cruzain inh noDet) | Papain counter inactive
Cn1c(=O)c2c(-c3ccccc3)n(-n3cnnc3)cc2n(C)c1=O	Cruzain inh Det 8.9µM, Cruzain inh noDet 6.3µM | Papain counter 13µM
CCCN(CCC)S(=O)(=O)c1ccc(C(=O)N2CCn3c4c(c5cc(C)ccc53)CCCC42)cc1 (configuration not stated)	none
CC(C)Cn1nnnc1S(=O)(=O)Cc1cccc(C#N)c1	none
O=C(NCCCc1nc2ccccc2n1CCOc1ccccc1)C1CCCCC1	none (no result: Cruzain inh Det, Cruzain inh noDet) | Papain counter inactive
Cc1sc2ncnc(SCC(=O)NCC(C)C)c2c1C	none
Cn1c(C(=O)NCc2ccc3c(c2)OCO3)cc2sccc21	none
CCOc1ccc(C(c2c(O)cc(C)n(Cc3ccco3)c2=O)N2CCN(c3ccccc3)CC2)cc1 (configuration not stated)	Cruzain inh noDet inconclusive
O=C(NCCc1nc2ccccc2n1CCCOc1ccc2ccccc2c1)C1CCCCC1	none (no result: Cruzain inh Det, Cruzain inh noDet) | Papain counter 10µM
COc1ccc(S(=O)(=O)N2CCC(c3nc4ccccc4s3)CC2)cc1OC	none
CCOC(=O)C1=C(C)NC(C)=C(C(=O)OCC)C1c1cccs1	none
COc1cc(NC(=O)CN2C(=O)C(c3ccc(C)cc3)=NC23CCCCCC3)cc(OC)c1	none
NC(=S)n1[nH]c(-c2ccc([N+](=O)[O-])cc2)c(N=Nc2ccc(O)cc2)c1=O	Cruzain inh Det 0.35µM, Cruzain inh noDet 0.63µM | Papain counter inactive
O=C(Nc1nc(-c2ccccc2)c(-c2ccccc2)s1)c1ccc(S(=O)(=O)N(CCCl)CCCl)cc1	Cruzain inh noDet 4µM | Papain counter inactive
NNC(=O)Cn1c(SCc2ccccc2)nc2ccccc21	none | Papain counter inactive
